Laboratory results from PubChem BioAssay AID1159580 (chemical genetic matrix, 2015).
Values joined by “and” are separate entries in the source; they are usually repeats but may differ in a detail not shown here. Identical values can stand only once. About 2,000 (36%) of roughly 5,500 compounds were called active. Inconclusive results (about 18%) are left out. No stated cut-off is given here; in the data, active means normalized growth mostly below about 0.91 (no sharp cut-off); inconclusive means no clear call, values can overlap the other calls; inactive means mostly above about 0.92. The list shows a part of the results.

Experiment: chemical genetic growth profiling, strain panel (AID 1159580);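 further: tested at 20 µM; growth read once vehicle control cultures reached saturation at 30 °C; 1 = growth at the plate median or of vehicle wells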
Settings: growth OD

Measured: normalized growth

CN(C)C(=O)Oc1cccc([N+](C)(C)C)c1
inactive: S. cerevisiae deletion strains, locus YJR075W, strain HOC1, stronger effect = lower value 1.02 | S. cerevisiae deletion strains, locus YKL009W, strain mrt4, stronger effect = lower value 0.969 | S. cerevisiae deletion strains, locus YKL068W, stronger effect = lower value 0.988 | S. cerevisiae deletion strains, locus YKL085W, strain MDH1 (second series), stronger effect = lower value 0.985 | S. cerevisiae deletion strains, locus YKL085W, strain MDH1, stronger effect = lower value 0.985 | S. cerevisiae deletion strains, locus YKL160W, strain elf1, stronger effect = lower value 0.996 | S. cerevisiae deletion strains, locus YKL190W, strain CNB1, stronger effect = lower value 1 | S. cerevisiae deletion strains, locus YKR001C, strain vps1, stronger effect = lower value 0.983 | S. cerevisiae deletion strains, locus YKR026C, strain gcn3, stronger effect = lower value 0.984 | S. cerevisiae deletion strains, locus YKR091W, strain srl3, stronger effect = lower value 0.995 | S. cerevisiae deletion strains, locus YLL001W, strain dnm1, stronger effect = lower value 0.988 | S. cerevisiae deletion strains, locus YLL026W, stronger effect = lower value 1 | S. cerevisiae deletion strains, locus YLL041C, strain sdh2, stronger effect = lower value 1.01 | S. cerevisiae deletion strains, locus YLR027C, strain aat2, stronger effect = lower value 0.984 | S. cerevisiae deletion strains, locus YLR039C, strain RIC1, stronger effect = lower value 0.985 | S. cerevisiae deletion strains, locus YLR058C, strain SHM2, stronger effect = lower value 0.996 | S. cerevisiae deletion strains, locus YLR102C, strain apc9, stronger effect = lower value 0.995 | S. cerevisiae deletion strains, locus YLR113W, strain HOG1, stronger effect = lower value 0.989 | S. cerevisiae deletion strains, locus YLR221C, strain rsa3, stronger effect = lower value 0.99 | S. cerevisiae deletion strains, locus YLR258W, strain gsy2, stronger effect = lower value 1 | S. cerevisiae deletion strains, locus YLR262C, strain YPT6 (second series), stronger effect = lower value 1 | S. cerevisiae deletion strains, locus YLR262C, strain YPT6, stronger effect = lower value 1.02 | S. cerevisiae deletion strains, locus YLR268W, strain sec22, stronger effect = lower value 0.956 | S. cerevisiae deletion strains, locus YLR320W, strain mms22, stronger effect = lower value 0.996 | S. cerevisiae deletion strains, locus YLR330W, strain CHS5, stronger effect = lower value 0.982 | S. cerevisiae deletion strains, locus YLR342W, strain FKS1 (second series), stronger effect = lower value 0.998 | S. cerevisiae deletion strains, locus YLR342W, strain FKS1, stronger effect = lower value 1.01 | S. cerevisiae deletion strains, locus YLR357W, strain rsc2, stronger effect = lower value 0.964 | S. cerevisiae deletion strains, locus YLR370C, strain arc18, stronger effect = lower value 1 | S. cerevisiae deletion strains, locus YLR371W, strain rom2, stronger effect = lower value 0.983 | S. cerevisiae deletion strains, locus YLR384C, strain iki3, stronger effect = lower value 1 | S. cerevisiae deletion strains, locus YLR418C, strain cdc73, stronger effect = lower value 0.972 | S. cerevisiae deletion strains, locus YML016C, strain PPZ1, stronger effect = lower value 0.987 | S. cerevisiae deletion strains, locus YML032C, strain rad52, stronger effect = lower value 0.982 | S. cerevisiae deletion strains, locus YML120C, strain ndi1, stronger effect = lower value 0.999 | S. cerevisiae deletion strains, locus YML124C, strain tub3, stronger effect = lower value 0.984 | S. cerevisiae deletion strains, locus YMR058W, strain fet3, stronger effect = lower value 1.01 | S. cerevisiae deletion strains, locus YMR078C, strain ctf18, stronger effect = lower value 0.984 | S. cerevisiae deletion strains, locus YMR125W, strain sto1, stronger effect = lower value 0.976 | S. cerevisiae deletion strains, locus YMR129W, stronger effect = lower value 0.997 | S. cerevisiae deletion strains, locus YMR205C, strain PFK2, stronger effect = lower value 0.994 | S. cerevisiae deletion strains, locus YMR223W, strain ubp8, stronger effect = lower value 0.995 | S. cerevisiae deletion strains, locus YMR231W, strain pep5, stronger effect = lower value 0.999 | S. cerevisiae deletion strains, locus YMR263W, strain SAP30, stronger effect = lower value 0.996 and 1.01 | S. cerevisiae deletion strains, locus YMR307W, strain GAS1, stronger effect = lower value 0.984 and 1.02 | S. cerevisiae deletion strains, locus YNL067W, strain RPL9B, stronger effect = lower value 1.01 | S. cerevisiae deletion strains, locus YNL071W, strain lat1, stronger effect = lower value 1.01 | S. cerevisiae deletion strains, locus YNL153C, strain GIM3, stronger effect = lower value 1.01 | S. cerevisiae deletion strains, locus YNL175C, strain NOP13, stronger effect = lower value 1.01 | S. cerevisiae deletion strains, locus YNL183C, strain NPR1, stronger effect = lower value 0.953 | S. cerevisiae deletion strains, locus YNL197C, strain WHI3, stronger effect = lower value 1.02 | S. cerevisiae deletion strains, locus YNL209W, strain ssb2, stronger effect = lower value 0.994 | S. cerevisiae deletion strains, locus YNL224C, strain SQS1, stronger effect = lower value 1 | S. cerevisiae deletion strains, locus YNL233W, strain BNI4, stronger effect = lower value 0.988 | S. cerevisiae deletion strains, locus YNL248C, strain rpa49, stronger effect = lower value 0.99 | S. cerevisiae deletion strains, locus YNL250W, strain rad50, stronger effect = lower value 0.978 | S. cerevisiae deletion strains, locus YNL271C, strain bni1, stronger effect = lower value 0.983 | S. cerevisiae deletion strains, locus YNL298W, strain CLA4, stronger effect = lower value 0.979 | S. cerevisiae deletion strains, locus YNL307C, strain MCK1, stronger effect = lower value 0.982 | S. cerevisiae deletion strains, locus YNL322C, strain KRE1 (second series), stronger effect = lower value 0.989 | S. cerevisiae deletion strains, locus YNR049C, strain mso1, stronger effect = lower value 0.98 | S. cerevisiae deletion strains, locus YNR052C, strain pop2, stronger effect = lower value 0.982 | S. cerevisiae deletion strains, locus YOL006C, strain TOP1, stronger effect = lower value 1.03 | S. cerevisiae deletion strains, locus YOL012C, strain htz1 1.09 | S. cerevisiae deletion strains, locus YOL147C, strain pex11, stronger effect = lower value 0.985 | S. cerevisiae deletion strains, locus YOR001W, strain rrp6, stronger effect = lower value 0.989 | S. cerevisiae deletion strains, locus YOR061W, strain CKA2, stronger effect = lower value 0.987 | S. cerevisiae deletion strains, locus YOR069W, strain VPS5, stronger effect = lower value 0.986 | S. cerevisiae deletion strains, locus YOR070C, strain gyp1, stronger effect = lower value 1 | S. cerevisiae deletion strains, locus YOR080W, strain dia2, stronger effect = lower value 0.996 | S. cerevisiae deletion strains, locus YOR083W, strain WHI5 (second series), stronger effect = lower value 1.01 | S. cerevisiae deletion strains, locus YOR083W, strain WHI5, stronger effect = lower value 0.998 | S. cerevisiae deletion strains, locus YOR106W, strain vam3, stronger effect = lower value 0.998 | S. cerevisiae deletion strains, locus YOR136W, strain idh2, stronger effect = lower value 0.992 | S. cerevisiae deletion strains, locus YOR144C, strain elg1, stronger effect = lower value 0.994 | S. cerevisiae deletion strains, locus YOR184W, strain ser1, stronger effect = lower value 0.99 | S. cerevisiae deletion strains, locus YOR231W, strain MKK1, stronger effect = lower value 1.02 | S. cerevisiae deletion strains, locus YOR265W, strain rbl2, stronger effect = lower value 0.996 | S. cerevisiae deletion strains, locus YOR270C, strain vph1, stronger effect = lower value 1.03 | S. cerevisiae deletion strains, locus YOR290C, strain snf2, stronger effect = lower value 1.01 | S. cerevisiae deletion strains, locus YOR316C, strain cot1, stronger effect = lower value 0.994 | S. cerevisiae deletion strains, locus YPL051W, strain arl3, stronger effect = lower value 1 | S. cerevisiae deletion strains, locus YPL055C, strain LGE1, stronger effect = lower value 1.02 | S. cerevisiae deletion strains, locus YPL078C, strain atp4, stronger effect = lower value 0.994 | S. cerevisiae deletion strains, locus YPL106C, strain sse1, stronger effect = lower value 0.973 | S. cerevisiae deletion strains, locus YPL240C, strain hsp82, stronger effect = lower value 1 | S. cerevisiae deletion strains, locus YPL241C, strain CIN2, stronger effect = lower value 1 | S. cerevisiae deletion strains, locus YPL256C, strain CLN2, stronger effect = lower value 0.986 | S. cerevisiae deletion strains, locus YPR119W, strain clb2, stronger effect = lower value 0.995 | S. cerevisiae deletion strains, locus YPR141C, strain kar3, stronger effect = lower value 0.978 | S. cerevisiae deletion strains, locus YPR163C, strain tif3, stronger effect = lower value 0.984 | S. cerevisiae deletion strains, locus YPR167C, strain met16, stronger effect = lower value 0.984 | S. cerevisiae deletion strains, strain wtn01, stronger effect = lower value 0.964 | S. cerevisiae strains, strain wild type, stronger effect = lower value 1.01
